Values without a mark were called inactive.
System: Vero E6 infected with SARS-CoV-2
Assay: inhibition of SARS-CoV-2 cytopathic effect; higher = more antiviral protection, active = above 15
Details: 48 h

Row | SMILES | inhibition of SARS-CoV-2 cytopathic effect (1 nM) | inhibition of SARS-CoV-2 cytopathic effect (8.33 nM) | inhibition of SARS-CoV-2 cytopathic effect (100 nM) | inhibition of SARS-CoV-2 cytopathic effect (833.33 nM) | inhibition of SARS-CoV-2 cytopathic effect (10000 nM)
1 | O=C1NCCNC1c1cccs1 (stereo not given) [tenilsetam] | 3.34% | 0.52% | -1.98% | -2.12% | -1.68%
2 | CN(C)N(C)C(=O)[C@@]1(Cc2ccccc2)CCCN(C(=O)[C@@H](Cc2c[nH]c3ccccc23)NC(=O)C(C)(C)N)C1 [anamorelin] | -0.24% | -1% | 9.14% | -2.12% | -0.05%
3 | CN=c1nc(-c2ccccc2)n(-c2ccccc2)s1 | 1.73% | 0.95% | -0.38% | 0.89% | -1.43%
4 | O=C(O)c1ccc(Nc2ncc3c(n2)-c2ccc(Cl)cc2C(c2c(F)cccc2F)=NC3)cc1 | -1.58% | -1.02% | 0.11% | -1.57% | -1.05%
5 | CO[C@H]1/C=C/O[C@@]2(C)Oc3c(C)c(O)c4c(O)c(c5c(nc6cc(C)ccn65)c4c3C2=O)NC(=O)/C(C)=C\C=C\[C@H](C)[C@H](O)[C@@H](C)[C@@H](O)[C@@H](C)[C@H](OC(C)=O)[C@@H]1C [rifaximin] | 0.71% | -2.16% | -0.03% | -3.72% | -3.3%
6 | CC(Cc1cccc(C(F)(F)F)c1)NCCOC(=O)c1ccccc1 (stereo not given) [benfluorex] | 0.5% | 0.35% | -0.24% | -1.03% | 0.26%
7 | CC1C=CC=CCCC=CC=CC=CC=CC(OC2OC(C)C(O)C(N)C2O)CC2OC(O)(CC(O)C(O)CCC(O)CC(O)CC(O)CC(=O)OC(C)C(C)C1O)CC(O)C2C(=O)O (stereo not given) [nystatin] | 0.06% | -1.74% | -1.14% | -1.11% | 3.99%
8 | C[C@@H](O)[C@H]1C(=O)N2C(C(=O)O)=C(S[C@@H]3CN[C@H](CNS(N)(=O)=O)C3)[C@H](C)[C@H]12 [doripenem] | -0.14% | 0.27% | -2.53% | -0.35% | 0.46%
9 | CCCCc1ccc(NS(=O)(=O)c2ccc(F)cc2)cc1 | -1.42% | -2.12% | -1.58% | -3.93% | -1.95%
10 | CO[C@H]1C[C@H](O[C@H]2CC[C@@]3(C)[C@H](CC[C@@H]4[C@@H]3CC[C@]3(C)[C@@H](C5=CC(=O)OC5)[C@@H](OC(C)=O)C[C@]43O)C2)O[C@@H](C)[C@@H]1O [oleandrin] | -3.22% | -5.79% | -12.1% | -12.2% | -9.58%
11 | CCCCCCCCNC(C)C(O)c1ccc(SC(C)C)cc1 (stereo not given) [suloctidil] | 0.05% | -0.56% | -0.38% | 0.21% | -0.41%
12 | Cc1cc2c(cc1CC(=O)c1sccc1S(=O)(=O)Nc1onc(C)c1Cl)OCO2 [sitaxentan] | -0.88% | -1.81% | 0.75% | 1.22% | 1.37%
13 | CCC(CC)CC1(C(=O)Nc2ccccc2SC(=O)C(C)C)CCCCC1 [dalcetrapib] | -1.76% | -0.46% | -1.34% | -4.44% | -2.5%
14 | Nc1ccc2ncnc(NCCc3ccc(Oc4ccccc4)cc3)c2c1 | -1.24% | 1.54% | -1.53% | 0.25% | -4.62%
15 | CC(C)Cc1ccc([C@@H](C)C(=O)NS(C)(=O)=O)cc1 [reparixin] | 2.11% | 3.05% | 3.66% | 0.65% | 4.19%
16 | COc1cccc(-c2ccc(NC(=O)C3=C(C(=O)O)CCC3)c(F)c2)c1 | 2.25% | 3.22% | 2.16% | 5.63% | 4.97%
17 | CC(=O)Oc1cccc(C(=O)O)c1OC(C)=O [dipyrocetyl] | -0.44% | -1.4% | 2.59% | -0.15% | 5.25%
18 | COc1ccc(S(=O)(=O)N2c3ccc(Cl)cc3[C@](O)(c3ccccc3Cl)[C@@H]2C(=O)N2CCC[C@H]2C(N)=O)cc1OC [relcovaptan] | -0.27% | -0.84% | 0.53% | 1.63% | 2.72%
19 | COc1ccc(-c2oc3c(CC=C(C)C)c(O)cc(O)c3c(=O)c2O)cc1 [icaritin] | -1.11% | 0.17% | 0.02% | -0.36% | 2.24%

Row | SMILES | inhibition of SARS-CoV-2 cytopathic effect (1 nM) | inhibition of SARS-CoV-2 cytopathic effect (8.33 nM) | inhibition of SARS-CoV-2 cytopathic effect (100 nM) | inhibition of SARS-CoV-2 cytopathic effect (833.33 nM) | inhibition of SARS-CoV-2 cytopathic effect (10000 nM)
20 | O=C(NCCO)c1cccc(-c2cc(Nc3ccc(OC(F)(F)F)cc3)ncn2)c1 | 0.82% | 1.06% | 2.91% | 3.22% | 0.55%
21 | CCn1cc(C(=O)O)c(=O)c2cc(F)c(N3CCNCC3)cc21 [norfloxacin] | 2.7% | 2.29% | 3.02% | -0.29% | 3.46%
22 | CN1CCN(CC/C=C2/c3ccccc3Sc3ccc(S(=O)(=O)N(C)C)cc32)CC1 [thiothixene] | -3.86% | -3.67% | -4.39% | -3.71% | 14%
23 | COc1ccc2c(C)nc(Nc3nc(C)c(C)c(O)n3)nc2c1 [madrasin] | -1.29% | 0.26% | 1.24% | 0.66% | 30.8% (active)
24 | CCOc1ccc(-c2nc(-c3cccc4c3CCC4NCCO)no2)cc1OCC (stereo not given) | -0.52% | 0.67% | 1.13% | 0.77% | 5.33%
25 | C[C@@H](O)[C@H]1C(=O)N2C(C(=O)[O-])=C(SC3Cn4cnc[n+]4C3)[C@H](C)[C@H]12 (stereo not given in full) [biapenem] | -2.15% | -0.04% | 0.1% | 0.63% | -0.14%
26 | Cc1ccc(NC(=O)Nc2cc(C(F)(F)F)ccc2F)cc1Nc1ccc2c(c1)NC(=O)/C2=C\c1ccc[nH]1 | 5.12% | 5.28% | 5.34% | 7.91% | 4.87%
27 | Cc1cn([C@@H]2C[C@@H](O)[C@H](CO)O2)c(=O)[nH]c1=O [telbivudine] | 1% | -1.65% | -1.15% | -0.26% | 2.12%
28 | COc1cc(C(=O)NCC2(N(C)C)CCCC2)cc(OC)c1OCc1ccccc1 | 0.5% | 4.04% | 5.81% | -2.21% | -8%
29 | N#CC(c1ccc(Cl)cc1)c1c(Cl)cc(-n2ncc(=O)[nH]c2=O)cc1Cl (stereo not given) [diclazuril] | -4.3% | -0.75% | 0.27% | 1.84% | 0.73%
30 | Cc1cc(-n2c(=O)[nH]c(=O)n(C)c2=O)ccc1Oc1ccc(SC(F)(F)F)cc1 [toltrazuril] | 1.91% | -0.85% | 1.02% | -10.3% | -0.06%
31 | Oc1ccc(OCc2ccccc2)cc1 [monobenzone] | -1.3% | -1.35% | -0.07% | -0.61% | -2.93%
32 | Cc1ccc(-c2ncn(-c3ccc(Nc4nccc(-c5cccc(N6CCOCC6)c5)n4)cc3)n2)cn1 | -4.9% | -4.6% | -3.08% | -5.23% | -2.89%
33 | CN(c1nccc(=O)[nH]1)C1CCN(c2nc3ccccc3n2Cc2ccc(F)cc2)CC1 [mizolastine] | -1.24% | -0.74% | 0.47% | 0.93% | -1.33%
34 | Cc1ccc(NC(=O)c2ccc(CN3CCN(C)CC3)cc2)cc1Nc1nccc(-c2cccnc2)n1 [imatinib] | 2.28% | 1.75% | 5.42% | 7.15% | 20.1% (active)
35 | CN(C)Cc1cccc(N/C(=C2\C(=O)Nc3cc(C(N)=O)ccc32)c2ccccc2)c1 | -2.86% | 2.55% | 0.04% | 2.08% | 2.55%
36 | CC1(C)[C@@H](OC(=O)CCC(=O)O)CC[C@]2(C)[C@H]3C(=O)C=C4[C@@H]5C[C@@](C)(C(=O)O)CC[C@]5(C)CC[C@@]4(C)[C@]3(C)CC[C@@H]12 | 0.51% | 0.66% | 1.43% | 1.74% | -1.29%
37 | Cc1nc2c([nH]1)-c1ccccc1N(C(=O)c1ccc(NC(=O)c3ccccc3-c3ccccc3)cc1)CC2 [conivaptan] | 3.24% | -1.76% | 0.14% | -0.62% | -6.5%

Reference: the supplement of paper PMC13380429
